This passage reports growth results from PubChem BioAssay (NCI).

The panel holds about 83,000 compounds, 20% with a hit somewhere; the sample as a whole holds those more often.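 Step 1: grow cells in 96-well plates. Step 2: add test compound at a single concentration. Step 3: incubate 48 h. Step 4: record percent growth.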 Values without a mark were called inactive. The source made the active and inactive calls.

The test has as its system SNB-19 CNS. In words: NCI-60 one-dose screen, 48 h (100 = growth as untreated, 0 = no growth, -100 = all killed). Particulars: 10 µM unless noted. The method, then: Growth inhibition of the SNB-19 human tumor cell line is measured as a screen for anti-cancer activity. Cells are grown in 96 well plates and exposed to the test compound for 48 hours. Compounds are tested at a single concentration, which is 10^-5 M for most compounds. The reported endpoint is percent growth (GI% or GIPRCNT), where numbers from 0 - 100% represent growth inhibition, and numbers from -100% - 0 represent cell death. For example, a value of 40 represents 60% growth inhibition. A value of 0 means no net growth occurred over the course of the experiment. A value of -40 indicates 40% of cells at the beginning of the experiment died by the end of the experiment. A value of -100 means all cells are dead at the end of the experiment.
NCI-60 Human Tumor Cell Lines Screen was performed using the standard one-dose NCI protocol, which is described in more detail at https://dtp.cancer.gov/discovery_development/nci-60/default.htm.
Compounds with GIPRCNT values below 10 were considered active. Activity score was based on GIPRCNT using the following formula: […]
Score is 0 for GIPRCNT values of 100 or above, 50 for GIPRCNT values of 0, and 100 for GIPRCNT values of -100.
On to `COc1ccc(NC(=O)C2c3ccccc3C(=O)N(CC(C)C)C2c2cccs2)cc1` (stereo not given), for which the growth was 111%.

Consider `Cc1nc2ccc(Nc3nc(N4CCOCC4)nc(N4CCN(C)CC4)n3)cc2n1Cc1ccccc1`, for which the growth was 112%.

In the case of `O=C(NO)c1ccc(NCc2csc3ccccc23)cc1`, the growth is 69.5%.

On to `O=C(/C=C/c1cccc([N+](=O)[O-])c1)c1ccc(Nc2nc(N3CCCCC3)nc(N3CCCCC3)n2)cc1`, for which the growth is 100%.

In the case of `COc1cc2c(cc1C)NC(=O)/C2=C\c1c[nH]c2ccccc12`, the growth is 84.7%.

As to `COc1ccc(-c2nsc3c2NC(=O)CC3c2ccc3c(c2)OCO3)cc1` (stereo not given), the growth was 57.5%.

Regarding `CCOC(=O)NNc1cccc(Cl)c1`, the growth is 98%.

For the compound `COc1cccc2nc(Nc3cccc(NC(=O)c4ccc(N5CCN(C)CC5)c(C(F)(F)F)c4)c3)ccc12`, the growth is 48.4%.

Consider `CCc1ccc(-c2ccc(NC3CCCCCC3)nn2)cc1S(N)(=O)=O`, for which the growth is 103%.

With `Nc1nc(N)c2cc(CNc3ccc(Cl)c(Cl)c3)ccc2n1`, the growth is 31.5%.

On to `CCCCCCCCCCCCCCC(C(=O)OCC)C(=O)OCC`, for which the growth is 102%.

With `FC(F)(F)C1=NNC(c2ccc3ccccc3c2)=NN1`, the growth is 96.6%.

`COc1ccc2[nH]c(C(=O)OCc3ccc4cccc(O)c4n3)cc2c1`: the growth is 50.8%.

For `COc1ccc(/C=c2\c(=O)n(-c3ccccc3)c3nn4c(n23)=NNC42CCCCC2)cc1`, the growth was 93.9%.

`COC(=O)c1cc2oc(/C=N/NC(=O)c3cc4oc(-c5cccc(C(F)(F)F)c5)cc4[nH]3)cc2n1Cc1ccccc1`: the growth was 112%.

On to `COc1cc(C)cc2oc3oc(=O)c(-c4csc(-c5cc6ccccc6oc5=O)n4)cc3c(=O)c12`, for which the growth is 99.3%.

Regarding `CCCCC(CCc1ccccn1)C(=O)c1ccccc1` (stereo not given), the growth is 110%.

As for `CCCCOc1ncnc2nc[nH]c12`, the growth was 99.8%.

On to `O=C(c1ccc(C(F)(F)F)c(Cl)c1)N(Cc1ccc(Cl)cc1)c1ccc(-c2cc(C(F)(F)F)[nH]n2)c(O)c1`, for which the growth is 26.2%.

For `CCCCCCCCNC(C)C(O)c1ccc(SC(C)C)cc1` (stereo not given), the growth is 75.9%.

In the case of `CCSc1ccc([C@@H]2[C@@H](O)C(=O)N2c2cc(OC)c(OC)c(OC)c2)cc1`, the growth is 35.5%.

Consider `Nc1ncnc2c1N=C(c1ccc(F)cc1)CC(c1sc(Cl)nc1Cl)N2` (stereo not given), for which the growth was 92.9%.

For `O=[N+]([O-])c1cccc(N=C(Nc2cccc([N+](=O)[O-])c2)c2ccccc2)c1`, the growth was 92.4%.

Take `O=C(OCc1ccc2c(Br)cc(Br)c(O)c2n1)c1cc2ccccc2[nH]1`: the growth is 45.6%.

As to `COC(=O)c1cc(Cl)cc([N+](=O)[O-])c1O`, the growth is 108%.

As to `CSC(=S)N/N=C(\C)c1ccccn1`, the growth is 24.6%.

With `COc1ccc(C2=NN(C=O)C(c3ccc(OS(=O)(=O)c4ccc(C)cc4)c(OC)c3)C2)cc1` (stereo not given), the growth was 62.5%.

`CCN(CC)C(Cl)=Nc1ccc(Cl)cc1`: the growth is 95.5%.

For the compound `C#CC[C@@H]1C[C@]2(C)[C@H]3CC=C4[C@H]5[C@@H](C)[C@H](C)CC[C@]5(C(=O)NCCCN5CCN(CCCN)CC5)CC[C@@]4(C)[C@]3(C)CC[C@H]2C(C)(C)[C@H]1OC(C)=O`, the growth is -46.1% (active).

`COc1ccc(C2CC(c3ccc(Nc4ccnc5cc(Cl)ccc45)cc3)=NN2c2ccccc2)cc1` (stereo not given): the growth is 109%.

With `Oc1ccc(-c2cnc(-c3ccccc3)[nH]2)c(O)c1`, the growth was 98%.

In the case of `Clc1ccc2c(c1)-c1ccccc1C1=NCCN12`, the growth was 41.6%.

With `CC(C)c1[nH]ncc1-c1nc2ccc3[nH]ncc3c2c2c1CCCC2`, the growth was 40.4%.

For `CC[C@H](Nc1nc(C)nc(N)c1C#N)c1nc2cccc(NCc3ccc(C(=O)NO)cc3)c2c(=O)n1-c1ccccc1`, the growth was 17.6%.

Turning to `CCCCCCCCCCCCCCCCCC1=NC(C)(C)CN1C(C)(C)CO`, the growth is 37.2%.

As for `Cc1cc(C)cc(CCCCCCCCCCCCCCCCCC(=O)O)c1`, the growth is 115%.

Regarding `COc1ccc(/C=C/C(=O)c2ccc(NC(=O)CSc3nnc(-c4ccc(Cl)cc4)n3-c3ccccc3)cc2)cc1`, the growth is 96.2%.

Turning to `COc1cccc(OCC(O)CN2CCN(c3ccccc3)CC2)c1` (stereo not given), the growth was 105%.

On to `Cc1cc2nc3c(=O)[nH]c(=O)nc-3n(CC=O)c2cc1C`, for which the growth is 99.8%.

As to `COc1ccc(-c2nn(-c3cccc(Cl)c3)cc2/C=C2\C(=N)N(c3ccccc3)N=C2N)cc1`, the growth was 83.5%.
